System: VDR:RXRa (NR concentration 270 nM, RXRa partner concentration 90 nM)
Test: PBM binding z-score (relative to random genomic background probes); higher = stronger binding; sequences stand for … in GC…GCGATTGACAGCGTAGAATGAAGG
Procedure: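 Protein-binding microarray (Agilent 4x180K custom design, double-stranded 60-nt probes: 5' GC cap, 34-nt variable region, 24-nt constant primer region; full probe sequence given). Purified or IVT nuclear receptor:RXRα heterodimers (3:1 NR:RXRα, mostly 270:90 nM) or homodimers were incubated for 1 h in PBS with 2% milk and no ligand, then detected with Alexa488 antibodies. Fluorescence from o1-orientation probes (~5 replicates averaged) was converted to z-scores against 500 random hg19 background probes. Variable regions are seed direct-repeat (DR0–DR5) sites, all their single-nucleotide variants and half-site ablations.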

Sequence | PBM binding z-score
CGTCCAAGGTCAATGCTAGGTCAGTGAGAGCATT | 5.11
TCTGCTAGGTCAACGAGGGTCAGCTAATCTGCTA | 5.1
CATACGGGGTCAGCTAGGCCAGAGTAGGGACGGC | 6
CCAGACAGGTGAGAAGGTGACTCAGCCTCGATTA | -0.0388
ATAGGTAGGTTAGCTGGGGTCATTCAGACTAGGC | 6.28
TCTATTAGTTGAAGGGCAACGGACGAGTCCGTTT | 1.06
CAAATTAGGTCAAGGTCAAAGTCGGTTTGTGCCA | 5.33
TCATATAGGTAATAGAGGTGAAAGTCGGCATCTA | 2.08
AGAATGAGGTTATAAAGATCAGGGAATTGCGGTC | 1.27
TCAAGCAGGCCAGAGGGTCACTCAAGAGGTACGG | 1.52
CCTACTGGGCCGTCAGGTCATTGATATCAACGTT | 1.32
CCGAGTGGGTTATGGGGCATTCAGGCAACGGTGA | -0.199
CCAACGAGGGCATGAGTTGATAGCAAATGCCGAT | 1.09
TCATATAGGTGAATGCTAGGTGAAAGTCCGATCT | 0.699
ACAGACAGTTGAGTGAAGGTAACTCAGCTGGACG | -0.356
TGAATGAGGTTTTAAGATCAGGGAACGTTGCAAA | -0.241
GGTACGAGGGCAAGTTGATAGCAGAGTTTGATGG | 1.11
CGAACTAGGTCAAGGACAGGGAATCTCCGCACGC | 1.09
CCTAGCAGGCCAATCTGGGTCACTTAAGGCTTGA | 0.526
CTCGAAAGGTCGTGCTCAGGTAAGTATACCAAAC | 3.36

Sequence | PBM binding z-score
TCATATAGGTAATACCGGTGAAAGTCGGCATCTA | 0.463
TTACCAAGGTGAGCTGAGCTCGTTGATCCAACTC | -0.427
AGTCAAAGTTCACTAGGGAACGTAAGATTCAGCT | 3.85
CCTACTGGGCCAACAGGTCATTGATATCAACGTT | 1.93
CCTACTGGGCCATCAGATCATTGATATCAACGTT | -0.181
TCTAGCAGGCCCGAGGGTCACTCAAGAGGTACGG | 1.14
GCTTACGGGTCAGAGGTTATAGCATGAATAGAAT | 3.48
TCTTGAAGATCAATAGAGGTTAAGAAAGTGCGCT | 1.92
TCTCCTAGGTCAGTTGGTCAGCTAACGAGCTGCC | 0.839
GCTGCTAGGTCAACTTATGGTCAGCTAAAGCTCG | 2.04
CCCGAAAGGTCGGTTGAGGTGAGTATACGGATAA | 2.57
ATACCAAGGTGATCGTGGGGTCGTTGATACTAAC | 3.44
GATACAGGGTCAGCCAGAGGCCAGAGTATGGAAA | 3.64
CCTACTGGGCCACCAGGTCATTGATATCAACGTT | 1.97
TCTAGTTGGTCAAAAGTCACACACTCGAAATGCG | 1.21
ACTAGCAGGCCAAGTTTGGGTCAATCAAACAAAG | 0.502
ACTCGTAGGACAAAGGTCAGAGCTACGCCAGTGA | 2.89
TCTTGGAGGACACGAAGGTCAGAGCTTTCCAGAG | 2.35
ATACCAAGGTGATCTTGAGGTCGTTGATACTAAC | 3.57
CCTAGCAGGCCAATCTGGGTCACCCAAGGCTTGA | 0.707

From the supplement of paper PMC6555819
